Activity calls are given as the source filed them. How the source made its calls: active means hit-call score of the fitted dose curve at least 0.9, where 1 is the maximum; inactive means score below 0.9.
How the values were obtained:
Conditions in all cases: mRNA level, 48 h; actives raise or lower the signal
[1] = read-out: Interleukin 6 (IL6), IL6 (gene 3569); assay: LTEA_HepaRG_IL6: Life Technologies and Expression Analysis (LTEA) Assay for Interleukin 6 (IL6) using HepaRG (AID 2283509)
Outline: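 HepaRG cells exposed in duplicate for 48 h to eight half-log concentrations, top 100 uM, in 0.5% DMSO serum-free induction medium. mRNA measured by qRT-PCR, normalized to ACTB, GAPDH and POLR2A. Bidirectional fit versus DMSO.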

[2] = read-out: Interleukin 6 Receptor (IL6R), IL6R (gene 3570); assay: LTEA_HepaRG_IL6R: Life Technologies and Expression Analysis (LTEA) Assay for Interleukin 6 Receptor (IL6R) using HepaRG (AID 2283510)
Outline: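 Differentiated human HepaRG cells, plated 48 h then switched to serum-free induction medium, were dosed in duplicate for 48 h at eight half-log concentrations up to 100 uM in 0.5% DMSO. IL6R mRNA quantified by qRT-PCR, normalized to ACTB/GAPDH/POLR2A; bidirectional fit versus DMSO.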

[3] = read-out: Potassium channel subfamily K member 1 (KCNK1), KCNK1 (gene 3775); assay: LTEA_HepaRG_KCNK1: Life Technologies and Expression Analysis (LTEA) Assay for Potassium channel subfamily K member 1 (KCNK1) using HepaRG (AID 2283511)
Outline: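 Differentiated HepaRG cells, 48 h exposure in serum-free induction medium with 0.5% DMSO; 8 concentrations, half-log from 100 uM, duplicate. KCNK1 mRNA by qRT-PCR, normalized to ACTB, GAPDH, POLR2A; bidirectional fit vs DMSO.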

[4] = read-out: Keratin 19 (KRT19), KRT19 (gene 3880); assay: LTEA_HepaRG_KRT19: Life Technologies and Expression Analysis (LTEA) Assay for Keratin 19 (KRT19) using HepaRG (AID 2283512)
Outline: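 KRT19 transcript levels, measured by Fluidigm qRT-PCR against three housekeeping genes, are fitted for gain or loss of signal relative to DMSO. Human HepaRG cells receive test chemicals (top 100 uM, half-log steps, 0.5% DMSO) for 48 hours.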

[5] = read-out: JUN Transcription Factor, JUN (gene 3725); assay: LTEA_HepaRG_JUN: Life Technologies and Expression Analysis (LTEA) Assay for JUN Transcription Factor using HepaRG (AID 2283513)
Outline: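 Differentiated HepaRG cells were exposed to chemicals for 48 h in serum-free induction medium, 8 concentrations from 100 uM in half-log steps, 0.5% DMSO vehicle, in duplicate. JUN mRNA was quantified by TaqMan qRT-PCR, normalized to ACTB, GAPDH, POLR2A.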

[6] = read-out: Lipase C (LIPC), LIPC (gene 3990); assay: LTEA_HepaRG_LIPC: Life Technologies and Expression Analysis (LTEA) Assay for Lipase C (LIPC) using HepaRG (AID 2283514)
Outline: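 HepaRG cells, 48 h after plating, treated in duplicate for 48 h in serum-free induction medium over 8 half-log concentrations from 100 uM, 0.5% DMSO. LIPC mRNA by TaqMan qRT-PCR normalized to ACTB/GAPDH/POLR2A; bidirectional fit versus DMSO.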

[7] = read-out: Lipoprotein lipase (LPL), LPL (gene 4023); assay: LTEA_HepaRG_LPL: Life Technologies and Expression Analysis (LTEA) Assay for Lipoprotein lipase (LPL) using HepaRG (AID 2283515)
Outline: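 Differentiated HepaRG cells, plated 48 h, then exposed 48 h in serum-free induction medium to 8 concentrations (top 100 uM, half-log steps) in 0.5% DMSO, duplicate. LPL mRNA measured by qRT-PCR, normalized to ACTB, GAPDH and POLR2A.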

[8] = read-out: MicroRNA 122 (MIR122), gene 406906; assay: LTEA_HepaRG_MIR122: Life Technologies and Expression Analysis (LTEA) Assay for MicroRNA 122 (MIR122) using HepaRG (AID 2283516); further: the transcript read is the microRNA miR-122
Outline: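 Differentiated human HepaRG cells were exposed 48 h in serum-free induction medium to eight half-log concentrations (top 100 uM, 0.5% DMSO). Transcript level was measured by TaqMan qRT-PCR, normalized to ACTB, GAPDH and POLR2A, and fitted bidirectionally versus DMSO.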

[9] = read-out: matrix metalloproteinase-10 (MMP10), MMP10 (gene 4319); assay: LTEA_HepaRG_MMP10: Life Technologies and Expression Analysis (LTEA) Assay for matrix metalloproteinase-10 (MMP10) using HepaRG (AID 2283517)
Outline: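 Differentiated HepaRG cells in serum-free induction medium exposed 48 h in duplicate to 8-point half-log series up to 100 uM in 0.5% DMSO. mRNA quantified by qRT-PCR, normalised to ACTB, GAPDH, POLR2A; bidirectional fit versus DMSO.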

MYC, MYC (gene 4609) = assay: LTEA_HepaRG_MYC: Life Technologies and Expression Analysis (LTEA) Assay for MYC using HepaRG (AID 2283518)
Outline: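 HepaRG, ~100,000 cells/well, collagen I; 48 h plating; serum-free induction medium; 48 h dosing, duplicate, 100 uM top, half-log, 0.5% DMSO; total RNA → qRT-PCR MYC; gain/loss fit vs DMSO.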

[10] = read-out: matrix metalloproteinase-3 (MMP3), MMP3 (gene 4314); assay: LTEA_HepaRG_MMP3: Life Technologies and Expression Analysis (LTEA) Assay for matrix metalloproteinase-3 (MMP3) using HepaRG (AID 2283519)
Outline: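 HepaRG cells (~100,000/well) in serum-free induction medium were dosed in duplicate for 48 h with an 8-point half-log series from 100 uM, 0.5% DMSO. MMP3 mRNA was quantified by Fluidigm TaqMan qRT-PCR, normalized to three housekeeping genes.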

[11] = read-out: Paternally Expressed 10 (PEG10), PEG10 (gene 23089); assay: LTEA_HepaRG_PEG10: Life Technologies and Expression Analysis (LTEA) Assay for Paternally Expressed 10 (PEG10) using HepaRG (AID 2283520)
Outline: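 Differentiated HepaRG cells, plated 48 h then switched to serum-free induction medium, were exposed in duplicate for 48 h to eight half-log concentrations topping at 100 uM in 0.5% DMSO. PEG10 mRNA was quantified by TaqMan qRT-PCR, normalised to ACTB, GAPDH and POLR2A.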

[12] = read-out: Nuclear factor NF-kappa-B p105 subunit (Homo sapiens) (UniProt P19838); assay: LTEA_HepaRG_NFKB1: Life Technologies and Expression Analysis (LTEA) Assay for Nuclear Factor Kappa B Subunit 1 (NFKB1) using HepaRG (AID 2283521);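 further: TaqMan qRT-PCR transcript normalised to ACTB GAPDH and POLR2A housekeeping genes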
Outline: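 Differentiated human HepaRG cells in serum-free induction medium with 0.5% DMSO were exposed for 48 h to eight half-log concentrations, top 100 uM, in duplicate. NFKB1 mRNA measured by Fluidigm TaqMan qRT-PCR, normalised to ACTB, GAPDH and POLR2A; bidirectional fit versus DMSO.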

[13] = read-out: Protein phosphatase 2A (PPP2R4), PTPA (gene 5524); assay: LTEA_HepaRG_PPP2R4: Life Technologies and Expression Analysis (LTEA) Assay for Protein phosphatase 2A (PPP2R4) using HepaRG (AID 2283522)
Outline: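 Differentiated HepaRG cells in serum-free induction medium were exposed in duplicate for 48 h to eight concentrations, top 100 uM with half-log dilutions, in 0.5% DMSO. PPP2R4 mRNA was quantified by TaqMan qRT-PCR, normalized to ACTB, GAPDH and POLR2A.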

[14] = read-out: Phosphatase and tensin (PTEN), PTEN (gene 5728); assay: LTEA_HepaRG_PTEN: Life Technologies and Expression Analysis (LTEA) Assay for Phosphatase and tensin (PTEN) using HepaRG (AID 2283523)
Outline: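 HepaRG cells, 48 h after plating, exposed in duplicate for 48 h in serum-free induction medium to 8 half-log concentrations up to 100 uM (0.5% DMSO). PTEN mRNA by qRT-PCR, normalized to ACTB, GAPDH, POLR2A; bidirectional fit versus DMSO.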

[15] = read-out: solute carrier (SLC22A1), SLC22A1 (gene 6580); assay: LTEA_HepaRG_SLC22A1: Life Technologies and Expression Analysis (LTEA) Assay for solute carrier (SLC22A1) using HepaRG (AID 2283524)
Outline: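 Differentiated human HepaRG cells in serum-free induction medium, exposed 48 h in duplicate to 8-point half-log series from 100 µM top in 0.5% DMSO. SLC22A1 mRNA by TaqMan qRT-PCR normalized to ACTB, GAPDH, POLR2A; bidirectional fit versus DMSO.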

[16] = read-out: Pyruvate Dehydrogenase Kinase 4 (PDK4), PDK4 (gene 5166); assay: LTEA_HepaRG_PDK4: Life Technologies and Expression Analysis (LTEA) Assay for Pyruvate Dehydrogenase Kinase 4 (PDK4) using HepaRG (AID 2283525)
Outline: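 HepaRG cells plated 48 h, then switched to serum-free induction medium and exposed in duplicate for 48 h to 8 half-log concentrations from 100 uM in 0.5% DMSO. PDK4 mRNA measured by qRT-PCR, normalized to ACTB, GAPDH and POLR2A; bidirectional fit versus DMSO.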

[17] = read-out: NAD(P)H dehydrogenase [quinone] 1 (NQO1), NQO1 (gene 1728); assay: LTEA_HepaRG_NQO1: Life Technologies and Expression Analysis (LTEA) Assay for NAD(P)H dehydrogenase [quinone] 1 (NQO1) using HepaRG (AID 2283526)
Outline: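 Differentiated HepaRG cells, plated 48 h and then switched to serum-free induction medium, were exposed in duplicate for 48 h to 8-point half-log concentrations up to 100 uM in 0.5% DMSO. mRNA measured by qRT-PCR, normalized to ACTB, GAPDH, POLR2A; bidirectional fit versus DMSO.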

[18] = read-out: Nuclear factor erythroid 2-related factor 2 (Homo sapiens) (UniProt Q16236); assay: LTEA_HepaRG_NFE2L2: Life Technologies and Expression Analysis (LTEA) Assay for Nuclear factor erythroid 2-related factor 2 (NFE2L2) Transcription Factor using HepaRG (AID 2283527);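 further: TaqMan qRT-PCR transcript level normalised to ACTB GAPDH and POLR2A housekeeping genes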
Outline: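 Differentiated human HepaRG cells, serum-free induction medium, exposed 48 h in duplicate to eight half-log concentrations up to 100 uM in 0.5% DMSO. NFE2L2 mRNA by Fluidigm TaqMan qRT-PCR, normalised to ACTB, GAPDH, POLR2A; bidirectional change versus DMSO.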

[19] = read-out: Insulin-like growth factor-binding protein 1 (IGFBP1), IGFBP1 (gene 3484); assay: LTEA_HepaRG_IGFBP1: Life Technologies and Expression Analysis (LTEA) Assay for Insulin-like growth factor-binding protein 1 (IGFBP1) using HepaRG (AID 2283508)
Outline: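 Thawed HepaRG cells are plated for 48 h, switched to serum-free induction medium, then dosed in duplicate for another 48 h (100 uM top, half-log steps). Lysates in RLT go to qRT-PCR, and gain or loss of signal is fitted relative to vehicle.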

Measured: AC50

Nuclear factor erythroid 2-related factor 2 (Homo sapiens), sequence (Q16236 whole entry, looked up): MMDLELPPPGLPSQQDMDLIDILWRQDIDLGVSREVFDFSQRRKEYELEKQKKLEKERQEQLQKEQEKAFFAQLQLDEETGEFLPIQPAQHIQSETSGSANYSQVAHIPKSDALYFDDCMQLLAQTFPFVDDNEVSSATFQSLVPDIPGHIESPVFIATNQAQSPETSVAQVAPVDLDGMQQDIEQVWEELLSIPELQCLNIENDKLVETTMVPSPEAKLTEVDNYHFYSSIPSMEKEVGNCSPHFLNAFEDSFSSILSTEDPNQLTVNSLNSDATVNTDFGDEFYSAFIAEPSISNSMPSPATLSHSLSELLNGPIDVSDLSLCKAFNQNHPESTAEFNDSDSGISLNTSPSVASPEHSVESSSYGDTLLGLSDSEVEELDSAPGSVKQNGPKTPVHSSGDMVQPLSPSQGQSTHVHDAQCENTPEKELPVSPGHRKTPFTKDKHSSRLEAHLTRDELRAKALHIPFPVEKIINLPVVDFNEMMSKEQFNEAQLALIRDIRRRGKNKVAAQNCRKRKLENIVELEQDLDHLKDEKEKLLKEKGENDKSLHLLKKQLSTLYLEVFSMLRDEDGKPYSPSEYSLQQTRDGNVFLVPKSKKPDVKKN
Nuclear factor NF-kappa-B p105 subunit (Homo sapiens), sequence (P19838 whole entry, looked up): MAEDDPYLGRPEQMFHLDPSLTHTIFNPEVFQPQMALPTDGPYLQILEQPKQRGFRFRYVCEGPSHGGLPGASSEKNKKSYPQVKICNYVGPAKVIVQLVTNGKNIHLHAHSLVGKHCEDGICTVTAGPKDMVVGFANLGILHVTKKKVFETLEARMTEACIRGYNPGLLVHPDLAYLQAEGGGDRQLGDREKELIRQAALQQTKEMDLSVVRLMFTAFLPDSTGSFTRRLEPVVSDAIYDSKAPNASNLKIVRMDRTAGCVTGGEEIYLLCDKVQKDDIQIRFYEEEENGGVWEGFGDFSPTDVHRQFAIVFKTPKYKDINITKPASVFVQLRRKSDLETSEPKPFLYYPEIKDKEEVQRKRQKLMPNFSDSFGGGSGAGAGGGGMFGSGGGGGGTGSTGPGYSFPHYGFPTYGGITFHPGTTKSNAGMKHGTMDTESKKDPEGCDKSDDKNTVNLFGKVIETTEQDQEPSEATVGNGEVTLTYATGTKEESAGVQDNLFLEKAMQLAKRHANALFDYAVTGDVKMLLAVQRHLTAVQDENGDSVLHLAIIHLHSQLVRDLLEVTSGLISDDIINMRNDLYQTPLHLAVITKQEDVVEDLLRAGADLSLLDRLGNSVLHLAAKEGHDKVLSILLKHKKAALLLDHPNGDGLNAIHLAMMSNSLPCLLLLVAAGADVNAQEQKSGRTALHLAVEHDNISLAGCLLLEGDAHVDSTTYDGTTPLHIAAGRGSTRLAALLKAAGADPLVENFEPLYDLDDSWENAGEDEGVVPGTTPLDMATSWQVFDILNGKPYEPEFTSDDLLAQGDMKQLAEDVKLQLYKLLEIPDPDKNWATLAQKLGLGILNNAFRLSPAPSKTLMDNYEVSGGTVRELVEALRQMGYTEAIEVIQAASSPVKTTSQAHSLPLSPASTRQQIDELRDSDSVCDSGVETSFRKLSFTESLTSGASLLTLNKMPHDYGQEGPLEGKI

O=C(N[C@@H](Cc1ccccc1)[C@@H](O)C(=O)N1C[C@@H](O)[C@@H](O)C1)c1cc2cc(Cl)ccc2[nH]1
active: [7] 20.1 µM | [11] 50 µM
inactive: [1] | [2] | [3] | [4] | [5] | [6] | [8] | [9] | MYC, MYC (gene 4609) | [10] | [12] | [13] | [14] | [15] | [16] | [17] | [18]

CCOC(=O)C(C)(C)Oc1ccc(Cl)cc1
active: [16] 24.6 µM
inactive: [19] | [1] | [3] | [4] | [5] | [6] | [7] | [8] | [9] | MYC, MYC (gene 4609) | [10] | [11] | [12] | [13] | [14] | [15] | [17] | [18]

Cc1cccc([N+](=O)[O-])c1C
inactive: [19] | [1] | [3] | [4] | [5] | [6] | [7] | [8] | [9] | MYC, MYC (gene 4609) | [10] | [11] | [12] | [13] | [14] | [15] | [16] | [17] | [18]

— PubChem BioAssay (EPA / NIEHS)
